Screening data as filed in PubChem.
Only a selection was taken, and hits are over-represented in it overall.
SARS PLP yeast: inhibitors of SARS-CoV papain-like protease in yeast; S. cerevisiae expressing SARS-CoV PLpro, growth rescue; AID 485353; Potency, µM (titrated, usually from 32.9 µM), usual class: activators; 330,000 compounds, 0.19% hits; also: nearly all actives have a fitted effect of over 55% in size
CHX counter: counter-screen hit for Shiga toxin inhibitors, cycloheximide. AID 2314. max response, %. cell reporter, cycloheximide protein synthesis inhibition counterscreen. 300,000 compounds, 12% hits; in the data active = max response mostly above about 13%, no sharp cut-off; inactive = mostly below about 14%; also: read at 38.3 µM for the half of the compounds with a filed dose
Tb PYK inh: inhibitors of Trypanosoma brucei pyruvate kinase | Q57TT1 | Potency, µM (series often up to 76.8 µM), actives largely listed as inhibitors | TbPYK enzyme, Kinase-Glo Plus ATP luminescence, 45 min | AID 624173 | 410,000 compounds, 0.12% hits; active = well fitted curve in the direction sought with a large enough effect; inconclusive = small, poorly fitted or top-dose-only effect, or another doubt; inactive = no such curve, though single readings can be large; an effect the other way counts as inactive or inconclusive; also: nearly all actives have a fitted effect of over 50% in size
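Assay buffer: 50 mM TEA pH 7.2, 100 mM KCl, 10 mM MgCl2, 0.05% BSA, 0.01% Tween-20. Pyruvate kinase from T. brucei plus substrate met compound, then ADP (130 uM final). Luminescence was read post 45 min RT.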
LmPK inhibitor: inhibitors of Leishmania mexicana pyruvate kinase. purified LmPK, Kinase-Glo ATP luminescence, 1 h. Potency, µM (highest dose often 57.5 µM), actives largely listed as inhibitors. Q27686. 290,000 compounds, 0.37% hits; active = well fitted curve in the direction sought with a large enough effect; inconclusive = small, poorly fitted or top-dose-only effect, or another doubt; inactive = no such curve, though single readings can be large; an effect the other way counts as inactive or inconclusive
Target sequence (Q27686 whole entry, looked up): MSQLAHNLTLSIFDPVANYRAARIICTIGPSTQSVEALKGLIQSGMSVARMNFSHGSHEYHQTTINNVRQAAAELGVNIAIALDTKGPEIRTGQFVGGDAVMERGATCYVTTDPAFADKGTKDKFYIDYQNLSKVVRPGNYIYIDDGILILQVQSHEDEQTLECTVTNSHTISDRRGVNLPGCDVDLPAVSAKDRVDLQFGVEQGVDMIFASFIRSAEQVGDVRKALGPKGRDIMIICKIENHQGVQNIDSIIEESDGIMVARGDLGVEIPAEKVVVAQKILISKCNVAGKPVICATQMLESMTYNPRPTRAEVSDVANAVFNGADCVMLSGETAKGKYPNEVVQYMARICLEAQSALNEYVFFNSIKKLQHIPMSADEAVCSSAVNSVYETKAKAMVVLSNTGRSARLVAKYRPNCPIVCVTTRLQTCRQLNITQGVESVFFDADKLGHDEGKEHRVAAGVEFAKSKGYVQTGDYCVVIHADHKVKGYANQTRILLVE
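Purified LmPK (0.1 nM) converted ADP (0.1 mM) to ATP with PEP (0.5 mM) in imidazole buffer pH 7.2 with KCl and MgCl2, 1 h at room temperature. ATP was read by Kinase-Glo luminescence; data normalized to uninhibited and no-enzyme controls.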
Shiga inhibitor: blocks Shiga toxin action in Vero cells; Vero cells, Shiga toxin protein synthesis inhibition reporter; inhibition, % at 38.7 µM; 290,000 compounds, 9.2% hits; AID 2315; in the data active = inhibition mostly above about 28%, no sharp cut-off; inactive = mostly below about 43%
NS1 function inh: blocks influenza NS1 protein function | 270,000 compounds, 0.4% hits | Potency, µM (series often up to 46.1 µM); also: actives are rising curves; nearly all actives have a fitted effect of over 50% in size
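OD600 was taken as the measure of yeast growth restored by compound in an NS1-expressing S. cerevisiae strain. Cells had been washed out of glucose medium and diluted 1:100 into galactose -URA medium, pH 6.0.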
Numbers stand for hits; 0 = inactive; ? = inconclusive; - = no result shown. Unless noted, calls follow the shape of the full dose curve.

SMILES	SARS PLP yeast	CHX counter	Tb PYK inh	LmPK inhibitor	Shiga inhibitor	NS1 function inh
Cc1cccc(Nc2nnc(C)c(=O)n2N)c1	0	0	0	0	0	0
CCOc1ccc(-c2n[nH]c(=S)o2)cc1	0	20	0	0	0	-
CCOC(=O)C1=C(CS(=O)(=O)c2ccc(F)cc2)NC(=O)NC1c1ccc(OCC)c(OC)c1 (centres undefined)	-	-	0	-	-	-
COc1cn(-c2ccccc2)nc1C(=O)Nc1ccccc1	0	47	0	0	82	0
COc1ccc(NC(=O)CSCc2cc(=O)n3c(C)csc3n2)cc1	0	0	0	0	0	0
C[C@H](CO)N1C[C@H](C)[C@H](CN(C)C(=O)c2ccc3ccn(C)c3c2)OCc2cnnn2CCCC1=O	-	-	0	-	-	-
CC1(C)Oc2ccc(C(=O)Nc3ccccc3F)cc2N(CC(=O)N2CCOCC2)C1=O	0	12	0	0	0	0
Cc1ccc(S(=O)(=O)n2[nH]c(=O)cc2N)cc1	0	0	0	0	0	0
Fc1ccccc1N=C1NN=C(c2ccccc2)CS1	0	53	0	0	138	-
c1ccc(CNc2ncnc3nc[nH]c23)nc1	0	0	0	0	0	0
Clc1ccc(C2=NNC(=NCc3ccccc3)SC2)cc1	0	0	0	0	74	-
O=C(O)COc1ccccc1/C=N/NC(=O)c1ccc2c(c1)OCCO2	0	0	0	0	0	0
CN1CCC2(CC1)CCN(C(=O)c1cc(C(F)(F)F)cc(C(F)(F)F)c1)CC2	-	-	0	-	-	-
Cc1sc2c(c1C)CN(Cc1ccco1)CN2C(=O)c1ccccc1	-	-	-	-	-	0
CC(=O)Nc1ccc(S(=O)(=O)N(C)CC(=O)N/N=C/c2cccc(O)c2)cc1	0	0	0	0	0	0
O=C(N/N=C/c1ccncc1)c1ccc2c(c1)OCO2	0	23.9	0	0	75.5	-
COc1cccc2cc(NC(=O)C3CCCCC3)c(=O)oc12	0	16	0	0	0	0
O=C(CSc1ccc2ccccc2n1)N/N=C/c1ccccc1O	0	32	0	0	60	0
CN1CCC(=NNC(=O)C(=O)Nc2ccccc2)CC1	0	24	0	0	25	0
O=C(Nc1cccc(F)c1)c1ccc2c(c1)OCCO2	0	43.4	0	0	86.8	0
Cc1cc(C)nc(SCC(=O)N2CCC(C(N)=O)CC2)n1	0	0	0	0	0	0
O=C(/C=C/c1ccco1)c1ccc(O)cc1	0	38	-	0	0	0
O=C(NCc1n[nH]c(=S)n1-c1cccc(Cl)c1)c1ccc(S(=O)(=O)N2CCCCC2)cc1	0	0	?	0	0	?
O=C1C(=C2SCCCS2)CC/C1=C\c1ccc(F)cc1	0	31.0	0	?	78.6	0
O=C(Nc1ccc2oc(-c3cccnc3)nc2c1)c1ccco1	0	36	0	0	0	0
SMILES	SARS PLP yeast	CHX counter	Tb PYK inh	LmPK inhibitor	Shiga inhibitor	NS1 function inh
COc1ccc(NC(=O)Cc2ccccc2)cc1	0	30.1	0	0	38.3	0
O=C(c1csnn1)N1CCC2(CCCN(c3ncccn3)C2)CC1	-	-	0	-	-	-
CO[C@@H]1[C@H](N(C)C(=O)c2ccccc2)C[C@H]2O[C@]1(C)n1c3ccccc3c3c4c(c5c6ccccc6n2c5c31)C(=O)NC4	-	-	0	-	-	-
CC(=O)c1ccc(NC(=O)CSc2nnc(NC(=O)CN3CCOCC3)s2)cc1	0	0	0	0	62	0
CCOC(=O)C1=CCN(S(=O)(=O)c2ccccc2C)C1c1ccc(Cl)cc1 (centres undefined)	-	-	0	-	-	-
Cc1nn(-c2ccccc2)c(Cl)c1/C=C/C(=O)c1ccccc1	0	19	0	0	0	0
COc1ccc2c(c1)CCc1c(C(=O)N3CC4(C)CC3CC(C)(C)C4)noc1-2 (centres undefined)	0	0	0	0	0	0
Cc1nnc(C)n1/N=C/c1cccnc1	0	0	0	0	0	0
COc1ccc(/C=C/C(=O)Nc2cc(-c3nc4ccccc4o3)ccc2OC)cc1	-	-	0	-	-	-
CCc1ccc(Nc2cnn(-c3nc4ccccc4s3)c(=O)c2Cl)cc1	0	70.8	0	0	83.9	0
O=C(N/N=C/c1cc(Br)cc(Cl)c1O)c1ccc2c(c1)OCO2	-	-	0	-	-	-
CC(C)(C)c1ccc(S(=O)(=O)/N=C2\C=C(NS(=O)(=O)c3ccccc3)C(=O)c3ccccc32)cc1	0	0	0	0	0	0
COc1cccc(C(=O)/C=C/Nc2ccc(S(=O)(=O)Nc3onc(C)c3C)cc2)c1	0	44	0	0	63	0
COC(=O)C1=C(O)/C(=C\c2sccc2C)N=C1C	0	27	0	0	0	0
O=[N+]([O-])c1ccc(NC(c2ccccc2)c2ccc3cccnc3c2O)cc1 (centres undefined)	-	-	0	-	-	-
